# Measurements from PubChem BioAssay (EPA / NIEHS).
# “And” between values parts separate entries of the source, which are not always exact repeats. Equal values may be shown once. Inconclusive results are not listed. The source made the active and inactive calls. The calls were made as follows, unless noted: active = hit-call score of the fitted dose curve at least 0.9, where 1 is the maximum; inactive = score below 0.9.
# Legend:
# [1] = APR_HepG2_CellCycleArrest_1hr: Apredica 1-hour HepG2 Assay for Cell Cycle Arrest (AID 2282666); details: high-content imaging, actives raise or lower the signal
# Outline: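 HepG2 cells exposed for 1 h to 0.39–200 uM compound (0.5% DMSO). Fixed, Hoechst-stained nuclei imaged by ArrayScan; DNA content quantified by Cell Cycle analysis; bidirectional fit against DMSO.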
# [2] = ACEA_ER_80hr: ACEA Biosciences xCELLigence Real-Time Cell Analysis on Estrogen Receptor Agonism for Proliferation (AID 2282667; active = hit-call score of the fitted dose curve at least 0.9, where 1 is the maximum); details: T47D proliferation, impedance (xCELLigence), 80 h
# Outline: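 Estrogen-driven proliferation is captured as electrode impedance in T47D cells 80 h after compound addition. Test articles ran at 8 concentrations, 1:4 dilutions from 100 uM final, in two replicate plates.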
# [3] = APR_HepG2_NuclearSize_1hr: Apredica 1-hour HepG2 Assay for Nuclear Size (AID 2282670); details: high-content imaging, actives raise or lower the signal
# Outline: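 HepG2 cells dosed 1 hr with 0.39–200 uM compound (0.5% DMSO), formaldehyde-fixed, Hoechst 33342-stained and imaged at 20x; nuclear diameter from nuclear stain, fitted bidirectionally against DMSO.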
# [4] = APR_HepG2_p53Act_1hr: Apredica 1-hour HepG2 Assay for p53 Activation (AID 2282671); details: high-content imaging, actives raise or lower the signal
# Outline: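 HepG2 cells treated 1 h with compound at 0.39–200 uM (10 concentrations, duplicate) in 0.5% DMSO. Formaldehyde-fixed, permeabilised cells immunostained for p53 with Hoechst 33342; high-content imaging, bidirectional fit versus DMSO.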
# [5] = APR_HepG2_MitoticArrest_1hr: Apredica 1-hour HepG2 Assay for Mitotic Arrest (AID 2282672); details: high-content imaging, actives raise or lower the signal
# Outline: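 HepG2 cells exposed 1 hr to compounds at 0.39–200 uM (0.5% v/v DMSO final), then fixed in 3.7% formaldehyde and immunostained for phospho-histone H3 with Hoechst 33342. Mitotic arrest scored by automated fluorescence imaging, fitted bidirectionally versus DMSO.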
# [6] = APR_HepG2_MitoMass_1hr: Apredica 1-hour HepG2 Assay for Mitochondrial Mass (AID 2282674); details: high-content imaging, actives raise or lower the signal
# Outline: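 HepG2 cells dosed 1 hr with 0.39-200 uM compound (0.5% DMSO), duplicate wells. Mitochondria stained with 250 nM MitoTracker Red CMXRos for 30 min before formaldehyde fixation, imaged at 20x by ArrayScan; bidirectional fit versus DMSO.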
# [7] = APR_HepG2_MitoMembPot_1hr: Apredica 1-hour HepG2 Assay for Mitochondrial Membrane Potential (AID 2282675); details: imaging, actives raise or lower the signal
# Outline: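 HepG2 cells dosed 1 hour with 0.39–200 uM compound in duplicate, 0.5% DMSO final. MitoTracker Red CMXRos (250 nM, 30 min) loaded before formaldehyde fixation; fluorescence quantified by high-content imaging, bidirectional fitting versus DMSO.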
# [8] = APR_HepG2_CellCycleArrest_24hr: Apredica 24-hour HepG2 Assay for Cell Cycle Arrest (AID 2282905); details: imaging, actives raise or lower the signal;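 also: cell cycle arrest scored as ratio of 2N to 4N nuclear DNA content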
# Outline: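 Compounds at 0.39–200 uM (0.5% DMSO) for 24 h, then fixed and Hoechst 33342 stained. Cell-cycle analysis of nuclear DNA content by high-content imaging, fitted bidirectionally versus DMSO.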
# [9] = APR_HepG2_StressKinase_1hr: Apredica 1-hour HepG2 Assay for Stress Kinase (AID 2282906); details: HepG2 stress kinase (phospho-c-Jun) imaging, actives raise or lower the signal
# Outline: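 HepG2 cells dosed 0.39-200 uM (0.5% DMSO) for 1 h, then formaldehyde-fixed. Stress kinase read by phospho-c-Jun immunofluorescence using high-content imaging; bidirectional fit vs DMSO.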
# [10] = APR_HepG2_NuclearSize_24hr: Apredica 24-hour HepG2 Assay for Nuclear Size (AID 2282907); details: high-content imaging, actives raise or lower the signal
# Outline: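 HepG2 cells exposed 24 h to compounds at 0.39–200 uM (0.5% DMSO), fixed, Hoechst 33342 stained and imaged at 20x; nuclear diameter measured by automated image analysis, fitted bidirectionally against DMSO controls.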
# [11] = APR_HepG2_CellLoss_24hr: Apredica 24-hour HepG2 Assay for Cell Loss (AID 2282908); details: high-content imaging;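 as to AC50: fit in both directions so a hit may be cell loss or gain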
# Outline: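 HepG2 cells exposed 24 hr to 0.39–200 uM compound in duplicate at 0.5% v/v final DMSO. Cells fixed in 3.7% formaldehyde and Hoechst 33342-stained. Cell number came from nuclear imaging at 20x. Bidirectional fit versus DMSO.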
# [12] = APR_HepG2_MicrotubuleCSK_24hr: Apredica 24-hour HepG2 Assay for Microtubule CSK Stabilty (AID 2282909); details: HepG2 microtubule cytoskeleton imaging, actives raise or lower the signal
# Outline: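 HepG2 cells were treated 24 hr with compound at 0.39–200 uM in duplicate (0.5% DMSO final), then fixed and permeabilized. Alpha-tubulin immunofluorescence was imaged by high-content microscopy, with bidirectional fitting against DMSO and taxol as positive control.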
# [13] = APR_HepG2_MitoticArrest_24hr: Apredica 24-hour HepG2 Assay for Mitotic Arrest (AID 2282910); details: high-content imaging, actives raise or lower the signal
# Outline: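 Compounds are dosed onto HepG2 cells across ten concentrations up to 200 uM for 24 hr. Cells are then fixed in 3.7% formaldehyde, permeabilised, and labelled for phospho-histone H3 and nuclei; images are scored by cell cycle analysis and fitted bidirectionally relative to DMSO.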
# [14] = APR_HepG2_MitoMass_24hr: Apredica 24-hour HepG2 Assay for Mitochondrial Mass (AID 2282912); details: high-content imaging, actives raise or lower the signal
# Outline: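 HepG2 cells exposed 24 hr to 0.39–200 uM compound, 0.5% v/v DMSO, in duplicate. Stained before fixation with 250 nM MitoTracker Red CMXRos for 30 min, then imaged at 20x with Hoechst nuclei. Fitted in both directions against DMSO.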
# [15] = APR_HepG2_p53Act_24hr: Apredica 24-hour HepG2 Assay for p53 Activation (AID 2282913); details: high-content imaging, actives raise or lower the signal;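 also: p53 protein immunofluorescence averaged per cell in HepG2 with Hoechst nuclei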
# Outline: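 Following 24 hr dosing of HepG2 at 0.39–200 uM, the cells undergo formaldehyde fixation, Triton permeabilization and multiplexed antibody labeling that includes p53 (Cy5). Signal from the imaging is referenced to DMSO solvent controls.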
# [16] = APR_HepG2_CellCycleArrest_72hr: Apredica 72-hour HepG2 Assay for Cell Cycle Arrest (AID 2282914); details: high-content imaging, actives raise or lower the signal
# Outline: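 Using multiplexed high-content imaging, HepG2 nuclei stained with Hoechst 33342 (2 ug/mL) were analysed for DNA content after fixation and permeabilization. Treatment lasted 72 hr across 0.39–200 uM in duplicate with final DMSO 0.5% v/v; DMSO served as negative control.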
# [17] = APR_HepG2_MitoMembPot_24hr: Apredica 24-hour HepG2 Assay for Mitochondrial Membrane Potential (AID 2282911); details: imaging, actives raise or lower the signal
# Outline: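 Mitochondrial dye uptake (MitoTracker Red CMXRos, 250 nM, 30 min pre-fixation) in HepG2 after 24 hr compound exposure, 0.39–200 uM; ArrayScan images at 20x, activity fitted in both directions relative to DMSO.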
# [18] = APR_HepG2_P-H2AX_1hr: Apredica 1-hour HepG2 Assay for H2AX Phosphorylation (AID 2282673); details: high-content imaging, actives raise or lower the signal
# Outline: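 HepG2 dosed 1 hr at 0.39-200 uM (0.5% DMSO final), duplicate. Fixed in 3.7% formaldehyde, Triton permeabilized, immunostained for phospho-histone H2A.x (1:200) with Hoechst 33342; ArrayScan 20x imaging, bidirectional fit vs DMSO.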
compound,measurement,setting,value
CCOC(=O)CC(SP(=S)(OC)OC)C(=O)OCC (configuration not stated),outcome,[1],inactive
same,outcome,[2],inactive
same,outcome,[3],inactive
same,outcome,[4],inactive
same,outcome,[5],inactive
same,outcome,[6],inactive
same,outcome,[7],inactive
same,outcome,[8],inactive
same,outcome,[9],inactive
same,outcome,[10],inactive
same,outcome,[11],inactive
same,outcome,[12],inactive
same,outcome,[13],inactive
same,outcome,[14],inactive
same,outcome,[15],inactive
same,outcome,[16],inactive
COc1ccc(C(c2ccc(OC)cc2)C(Cl)(Cl)Cl)cc1,outcome,[1],inactive
same,AC50,[2],10.4 µM (active) and 1.41 µM (active) and 728 nM (active)
same,outcome,[3],inactive
same,outcome,[4],inactive
same,outcome,[6],inactive
same,AC50,[7],100 µM (active)
same,outcome,[8],inactive
same,outcome,[9],inactive
same,outcome,[10],inactive
same,AC50,[11],60.5 µM (active)
same,AC50,[12],69.8 µM (active)
same,outcome,[13],inactive
same,outcome,[14],inactive
same,outcome,[15],inactive
same,outcome,[16],inactive
Oc1ccccc1-c1ccccc1,outcome,[1],inactive
same,outcome,[2],inactive
same,outcome,[3],inactive
same,outcome,[4],inactive
same,outcome,[6],inactive
same,outcome,[7],inactive
same,AC50,[8],82.1 µM (active)
same,outcome,[9],inactive
same,outcome,[10],inactive
same,outcome,[11],inactive
same,outcome,[12],inactive
same,outcome,[13],inactive
same,outcome,[14],inactive
same,outcome,[15],inactive
same,outcome,[16],inactive
CCOP(=S)(OCC)SCn1c(=O)oc2cc(Cl)ccc21,outcome,[1],inactive
same,outcome,[2],inactive
same,outcome,[3],inactive
same,outcome,[4],inactive
same,outcome,[7],inactive
same,outcome,[8],inactive
same,outcome,[9],inactive
same,outcome,[10],inactive
same,outcome,[11],inactive
same,outcome,[12],inactive
same,outcome,[13],inactive
same,outcome,[17],inactive
same,outcome,[14],inactive
same,outcome,[15],inactive
same,AC50,[16],85 µM (active)
COC(=O)C=C(C)OP(=O)(OC)OC,outcome,[1],inactive
same,outcome,[2],inactive
same,outcome,[3],inactive
same,outcome,[4],inactive
same,outcome,[18],inactive
same,outcome,[7],inactive
same,outcome,[8],inactive
same,outcome,[9],inactive
same,outcome,[10],inactive
same,outcome,[11],inactive
same,outcome,[12],inactive
same,outcome,[13],inactive
same,outcome,[17],inactive
same,outcome,[14],inactive
same,outcome,[15],inactive
same,outcome,[16],inactive
N#Cc1nn(-c2c(Cl)cc(C(F)(F)F)cc2Cl)c(N)c1S(=O)C(F)(F)F (configuration not stated),outcome,[1],inactive
same,outcome,[2],inactive
same,outcome,[3],inactive
same,outcome,[4],inactive
same,outcome,[5],inactive
same,AC50,[7],54.4 µM (active)
same,AC50,[8],50.9 µM (active)
same,outcome,[9],inactive
same,outcome,[10],inactive
same,AC50,[11],96.2 µM (active)
same,AC50,[12],87.2 µM (active)
same,AC50,[13],100 µM (active)
same,outcome,[14],inactive
same,outcome,[15],inactive
same,AC50,[16],19.9 µM (active)
O=C(O)c1nc(Cl)ccc1Cl,outcome,[1],inactive
same,outcome,[2],inactive
same,outcome,[3],inactive
same,outcome,[4],inactive
same,outcome,[18],inactive
same,outcome,[7],inactive
same,outcome,[8],inactive
same,outcome,[9],inactive
same,outcome,[10],inactive
same,outcome,[11],inactive
same,outcome,[12],inactive
same,outcome,[13],inactive
same,outcome,[14],inactive
same,outcome,[15],inactive
same,outcome,[16],inactive
